Source: PubChem (Broad Institute)
Rows were chosen to be rich in hits. Some 3.4% of all compounds tested hit in one or more screens of this group.
MITF act: activators of MITF-driven TRPM1 promoter reporter, primary screen, cell-based, SK-MEL-5, luciferase, single point; SK-MEL-5 TRPM1-promoter luciferase, 24 h; % of positive control, neutral wells = 0; activation, % at 12.5 µM; 0.75% of 300,000 active;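 active = mean activation of at least 80% with every replicate also reaching 80%; inconclusive = mean reaches 80% but some replicate falls short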;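 note: 0% = neutral control wells and 100% = parthenolide positive control wells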
Env fusion inh: inhibitors of HIV-1 Env-driven cell-cell fusion, primary screen, HeLa-JRFL effector, CEM21 target cells, luciferase; inhibition, % at 12.3 µM; 1.1% of 360,000 active;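 active = mean replicate inhibition score of at least 50 and every replicate individually at or above 50; inconclusive = only one of the two criteria met; inactive = mean below 50 and not all replicates reaching 50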;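 note: 0% = plate neutral controls and 100% = maraviroc near 300 nM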
esBAF inh: Bmi1 luciferase reporter increase in mESCs, primary screen, esBAF inhibitor project, mouse ES cells, Bmi1 luciferase knock-in, single point; 24 h; 100% = twice the neutral-well signal; reporter increase, % at 12.5 µM; 2% of 350,000 active; AID 602393, 2012; in the data active = activation above about 40%; inconclusive = no clear call, values can overlap the other calls;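 note: 0% = median of the plate's neutral control wells and 100% = double that signal; a rise in the Bmi1 reporter signal indicates esBAF inhibition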
miR-122 sensor: miR-122 Renilla sensor signal increase in Huh7, primary screen, miR-122 inhibitor project, cell-based, single point, plate reader. Huh7 miR-122 Renilla luciferase sensor, 48 h; neutral wells = 0, positive control = 100. AID 602342, 2012. activation (reporter increase), % at 12.5 µM. 0.3% of 340,000 active;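 active = mean replicate activation score at least 90 and every replicate individually at or above 90; inconclusive = only one of the two criteria met; inactive = neither criterion met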;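 note: higher luciferase means less miR-122 activity so hits act as miR-122 inhibitors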
Wnt bcat act: Wnt/beta-catenin pathway activators, primary screen, cell-based, plate reader, single point; activation, % at 9.35 µM; 1.2% of 300,000 active; Wnt/beta-catenin reporter cell assay, activator; in the data active = activation above about 30%, passing the limit was not always enough; inconclusive = no clear call, values can overlap the other calls;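 note: 0% = neutral control wells and 100% = positive control wells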
An asterisk follows results filed as active; ? = inconclusive; / = no result given; [ ] = dose if it differs, or a comment.

SMILES	MITF act	Env fusion inh	esBAF inh	miR-122 sensor	Wnt bcat act
O=C(Nc1ccccc1Cl)N1[C@@H](CO)[C@@H]2c3ccccc3NC[C@@H]21	/	/	-2	-3[16.7 µM]	/
CC1CCN(C(=O)c2cc3ccccc3o2)CC1	/	/	57*	2	/
COc1ccc(S(=O)(=O)NCc2ccccc2)cc1	-6	1	10	113*	/
COc1cc2cnc(-c3ccsc3)cc2cc1OC	-15	-10	11	/	-2
O=C(CSc1nnc(-c2ccccc2)n1Cc1ccccc1)N1CCOCC1	/	-83	-5	12	/
Cc1c(C)n(CCc2ccccc2)c2ncnc(NCCO)c12	138*	-35	76*	-5	14
Cc1ccc(-c2cnc3c(Nc4cccc(OC(F)(F)C(F)F)c4)nccn23)cc1	/	61*	11	0	-1
CC(C)OP(=O)(c1ccc(N(C)C)cc1)C(O)c1ccc(C(C)C)cc1 (stereo unspecified)	5	74*	-1	6	-2
CC=Cc1ccc2n(c1=O)C[C@H]1[C@H](CO)[C@@H](C(=O)NCc3ccc4c(c3)OCO4)[C@@H]2N1C(=O)CC (mixture of isomers)	/	/	-4	2[16.7 µM]	/
C[C@@H]1CN([C@H](C)CO)C(=O)CCCn2nncc2CO[C@@H]1CN(C)Cc1ccc(O)cc1	/	3[16.7 µM]	-9	0[16.7 µM]	/
CCOc1ccc(-c2nnc(-c3cccs3)o2)cc1	19	-399	-43	-4	31*
COc1ccc(/C=N/Nc2ccc(C(=O)O)cc2)c(OC)c1OC	124*	-9	91*	2	13
C[C@@H]1CN([C@H](C)CO)C(=O)c2cc(NC(=O)Nc3ccccc3)ccc2O[C@@H]1CN(C)S(=O)(=O)c1ccccc1	/	75*[16.7 µM]	1	6[16.7 µM]	/
COc1ccc(NC(=O)Nc2ccc3c(c2)C(=O)N(C)C[C@@H](OC)[C@H](C)CN[C@H](C)CO3)cc1	/	11[16.7 µM]	4	2[16.7 µM]	/
CN1C(c2ccc(F)cc2)=CS/C1=C(/C#N)c1nnc(N2CCOCC2)n1-c1ccccc1	16	4	/	/	-1
Cc1cccc(C(=O)Nc2nc3ccc(S(C)(=O)=O)cc3s2)c1	/	-24	46*	-5	-1
CCN(CC)C(=S)SCC(=O)c1c(C)[nH]c2ccccc12	0	-75	/	13	/
CN(C)c1ccc(C(=O)Nc2cccc(S(=O)(=O)NC3=NCCCCC3)c2)cc1	9	/	62*	/	-3
CC(C)Nc1oc(-c2cccc3ccccc23)nc1C#N	86*	-66	38	-4	/
O=c1cc(-c2cccc(Cl)c2)oc2cccc(O)c12	14	-32	39	3	7
Cc1cc2ncn(S(=O)(=O)N3CCCCC3)c2cc1C	0	83*	7	-3	5
COC(=O)C1=C(Nc2ccccc2NC(=O)c2ccccc2C(=O)O)CSC1	-6	-29	26	-4	41*
COc1ccc(S(=O)(=O)Nc2ccc3c(c2)C(=O)N([C@@H](C)CO)C[C@@H](C)[C@@H](CN(C)C(=O)NC2CCCCC2)OCCCC[C@H](C)O3)cc1	/	-27[16.7 µM]	10	5[16.7 µM]	/
O=C(/C=C/c1ccc(N2CCCCC2)c([N+](=O)[O-])c1)c1ccc(O)cc1	13	-24	60*	-5	?
CC(=O)c1cccc(NC(=S)NC(=O)c2ccc(C)cc2Cl)c1	29	-12	60*	-12	/
SMILES	MITF act	Env fusion inh	esBAF inh	miR-122 sensor	Wnt bcat act
Cn1c(CCNC(=O)c2cc(COc3ccc(F)c(F)c3)on2)nc2ccccc21	13	3	39	-4	-1
Cc1ccc(S(=O)(=O)Nc2ccc3c(c2)CC(=O)N([C@@H](C)CO)C[C@@H](C)[C@H](CN(C)Cc2ccc(Cl)c(Cl)c2)O3)cc1	/	33[16.7 µM]	1	-27[16.7 µM]	/
N#CCC(=O)Nc1nc(-c2ccc3c(c2)OCCO3)cs1	55	-23	/	/	9
COC(=O)c1cccc(NC(=O)NC(=O)c2ccccc2Cl)c1	-58	43	/	/	19
C[C@@H]1CN([C@@H](C)CO)C(=O)c2cccc(NS(C)(=O)=O)c2O[C@@H]1CN(C)Cc1ccc2c(c1)OCO2	/	10[16.7 µM]	-1	9[16.7 µM]	/
COc1cc2sc(NC(=O)c3ccco3)nc2cc1Cl	63	-77	52*	43	?
COCC(=O)Nc1ccc2c(c1)[C@H]1C[C@H](CC(=O)NCc3cc(F)ccc3F)O[C@@H](CO)[C@H]1O2	/	/	1	1[16.7 µM]	/
Nc1nc2n[nH]nc2c(=O)[nH]1	-63	/	103*	39	-3
COC(=O)[C@@H]1[C@@H](CO)[C@@H]2Cn3c(ccc(-c4ccccc4)c3=O)[C@@H]2N1CC1CCCCC1	/	/	4	-4[16.7 µM]	/
C[C@H]1CCCCO[C@@H](CN(C)C(=O)NC2CCCCC2)[C@@H](C)CN([C@@H](C)CO)C(=O)c2cc(NS(=O)(=O)c3cn(C)cn3)ccc2O1	/	17[16.7 µM]	3	-1[16.7 µM]	/
CNC[C@@H]1OCCCC[C@H](C)Oc2ccc(NS(=O)(=O)c3ccc(OC)cc3)cc2C(=O)N([C@H](C)CO)C[C@@H]1C	/	1[16.7 µM]	3	5[16.7 µM]	/
O=C(Nc1ccc(Cl)c(-c2nc3ccccc3[nH]2)c1)c1ccc2c(c1)OCO2	7	-10	/	-4	0
CC(C)NC(=O)c1cc(-c2ccc3c(c2)OCO3)on1	/	-70	-5	-3	43*
O=C(N/N=C\c1cc2c(cc1Cl)OCO2)c1cccs1	21	-64	53*	3	6
O=C(CCN1C(=O)S/C(=C\c2ccc(Cl)cc2)C1=O)Nc1ccc(C(=O)O)cc1	9	-15	10	/	1
COc1ccc(C(=O)NCCn2cc(SCC(=O)N3CCOCC3)c3ccccc32)cc1	0	/	42*	1	/
Cc1cc(NC(=O)c2noc3c2CCc2ccccc2-3)no1	25	1	40	-5	10
CC1(Cc2ccc(C(F)(F)F)nc2)C(=O)Nc2cc(-c3ccccc3Cl)ccc21 (stereo unspecified)	/	70*	-5	5	-6
Fc1ccccc1Cn1cc(C(=S)N2CCOCC2)c2ccccc21	8	6	-2	247*	4
COc1cc(/C=C/C(=O)c2ccc(Cl)s2)cc(OC)c1O	-24	/	10	-6	/
Cc1cccc(-n2ncc3c(NCc4ccc5c(c4)OCO5)ncnc32)c1	/	-33	8	9	-1
O=C(NCC[C@@H]1CC[C@@H](NC(=O)c2ccccc2F)[C@@H](CO)O1)c1ccc2c(c1)OCO2	/	-18[16.7 µM]	-6	-20[16.7 µM]	/
COc1ccc(S(=O)(=O)Nc2ccc3c(c2)C(=O)N([C@@H](C)CO)C[C@@H](C)[C@H](CN(C)S(=O)(=O)c2cccs2)OCCCC[C@@H](C)O3)cc1	/	1[16.7 µM]	8	-7[16.7 µM]	/
Cc1ccccc1-c1nnc(CS(=O)(=O)c2ccccc2)o1	103*	-42	16	-3	-3
